Assay results: the supplement of paper PMC6411743
± gives the standard deviation of the averaged measurements. The full data set covers some 5,400 targets. This sample favours those with the largest changes.

Compound: Nc1nc2c(ncn2[C@@H]2O[C@H](COP(=O)(O)OP(=O)(O)OP(=O)(O)O)[C@@H](O)[C@H]2O)c(=O)[nH]1 [guanosine triphosphate]
Test: NP40-soluble protein abundance relative to vehicle (solubility fold change) (ratio); higher = more soluble protein in presence of GTP
Summary of the method: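 Values are fold changes against the detergent-processed vehicle, based on vsn-normalised intensities. Jurkat crude lysate was treated at eight concentrations from 0.1 to 10 mM (10 min at room temperature, then 3 min at 37 °C), solubilised with 0.8% NP40 and benzonase, ultracentrifuged and analysed by TMT-labelled LC-MS/MS over three independent experiments.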

UniProt Q9UBD5, sequence (Q9UBD5 whole entry): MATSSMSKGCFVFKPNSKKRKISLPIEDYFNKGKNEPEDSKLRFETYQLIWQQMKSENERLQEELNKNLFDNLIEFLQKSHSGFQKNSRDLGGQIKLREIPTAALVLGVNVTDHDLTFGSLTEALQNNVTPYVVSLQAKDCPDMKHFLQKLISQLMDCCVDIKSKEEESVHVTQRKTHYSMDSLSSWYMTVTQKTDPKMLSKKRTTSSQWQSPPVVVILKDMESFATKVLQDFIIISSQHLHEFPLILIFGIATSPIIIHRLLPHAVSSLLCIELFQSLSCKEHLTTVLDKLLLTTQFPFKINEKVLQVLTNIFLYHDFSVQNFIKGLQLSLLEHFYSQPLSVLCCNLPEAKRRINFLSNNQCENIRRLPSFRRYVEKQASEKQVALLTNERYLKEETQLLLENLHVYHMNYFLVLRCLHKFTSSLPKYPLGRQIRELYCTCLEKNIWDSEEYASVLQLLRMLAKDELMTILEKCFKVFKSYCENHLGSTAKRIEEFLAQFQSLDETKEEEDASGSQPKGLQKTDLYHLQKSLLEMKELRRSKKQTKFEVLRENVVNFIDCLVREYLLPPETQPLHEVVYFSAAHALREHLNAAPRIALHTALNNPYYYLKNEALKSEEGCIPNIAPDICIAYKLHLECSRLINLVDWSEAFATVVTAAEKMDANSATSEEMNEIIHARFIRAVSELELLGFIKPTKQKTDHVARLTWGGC
UniProt Q9UKA9, sequence (Q9UKA9 whole entry): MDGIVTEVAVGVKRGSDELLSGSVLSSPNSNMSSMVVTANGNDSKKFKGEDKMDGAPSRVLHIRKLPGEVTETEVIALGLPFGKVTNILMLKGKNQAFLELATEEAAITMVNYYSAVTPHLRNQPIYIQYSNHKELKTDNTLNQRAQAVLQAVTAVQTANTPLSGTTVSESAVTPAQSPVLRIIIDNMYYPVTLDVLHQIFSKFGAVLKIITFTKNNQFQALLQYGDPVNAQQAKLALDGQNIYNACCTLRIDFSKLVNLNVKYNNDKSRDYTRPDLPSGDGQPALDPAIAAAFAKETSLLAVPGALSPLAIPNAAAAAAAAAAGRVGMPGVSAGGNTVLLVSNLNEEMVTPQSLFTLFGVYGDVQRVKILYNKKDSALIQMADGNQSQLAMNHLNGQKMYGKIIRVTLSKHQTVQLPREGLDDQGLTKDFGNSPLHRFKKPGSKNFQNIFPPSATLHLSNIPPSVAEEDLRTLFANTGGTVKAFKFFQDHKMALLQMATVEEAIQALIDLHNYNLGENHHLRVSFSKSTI
UniProt Q9NRX1, sequence (Q9NRX1 whole entry): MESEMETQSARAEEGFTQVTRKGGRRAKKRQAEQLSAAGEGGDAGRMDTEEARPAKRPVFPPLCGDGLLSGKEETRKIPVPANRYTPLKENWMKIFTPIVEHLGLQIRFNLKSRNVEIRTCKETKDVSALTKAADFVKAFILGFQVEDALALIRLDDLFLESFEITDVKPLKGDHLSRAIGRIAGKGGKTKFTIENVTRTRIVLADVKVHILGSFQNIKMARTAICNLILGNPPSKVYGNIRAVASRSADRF
UniProt Q9UBV8, sequence (Q9UBV8 whole entry): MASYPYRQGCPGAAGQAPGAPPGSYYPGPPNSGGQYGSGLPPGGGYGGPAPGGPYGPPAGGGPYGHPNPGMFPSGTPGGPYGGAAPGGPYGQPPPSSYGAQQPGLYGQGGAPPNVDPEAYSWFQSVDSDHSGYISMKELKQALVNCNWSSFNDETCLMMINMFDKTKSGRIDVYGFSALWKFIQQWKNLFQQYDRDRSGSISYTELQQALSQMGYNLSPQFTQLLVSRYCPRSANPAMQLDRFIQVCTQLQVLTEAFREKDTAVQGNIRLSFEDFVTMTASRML
UniProt Q9BX67, sequence (Q9BX67 whole entry): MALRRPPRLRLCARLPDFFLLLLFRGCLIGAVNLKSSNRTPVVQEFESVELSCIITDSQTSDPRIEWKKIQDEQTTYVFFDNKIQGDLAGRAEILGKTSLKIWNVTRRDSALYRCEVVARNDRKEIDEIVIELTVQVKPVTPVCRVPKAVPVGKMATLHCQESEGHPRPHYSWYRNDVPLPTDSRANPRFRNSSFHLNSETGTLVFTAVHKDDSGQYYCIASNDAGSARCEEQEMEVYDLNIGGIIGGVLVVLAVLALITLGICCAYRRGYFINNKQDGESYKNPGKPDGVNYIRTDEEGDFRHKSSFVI
UniProt Q9BW71, sequence (Q9BW71 whole entry): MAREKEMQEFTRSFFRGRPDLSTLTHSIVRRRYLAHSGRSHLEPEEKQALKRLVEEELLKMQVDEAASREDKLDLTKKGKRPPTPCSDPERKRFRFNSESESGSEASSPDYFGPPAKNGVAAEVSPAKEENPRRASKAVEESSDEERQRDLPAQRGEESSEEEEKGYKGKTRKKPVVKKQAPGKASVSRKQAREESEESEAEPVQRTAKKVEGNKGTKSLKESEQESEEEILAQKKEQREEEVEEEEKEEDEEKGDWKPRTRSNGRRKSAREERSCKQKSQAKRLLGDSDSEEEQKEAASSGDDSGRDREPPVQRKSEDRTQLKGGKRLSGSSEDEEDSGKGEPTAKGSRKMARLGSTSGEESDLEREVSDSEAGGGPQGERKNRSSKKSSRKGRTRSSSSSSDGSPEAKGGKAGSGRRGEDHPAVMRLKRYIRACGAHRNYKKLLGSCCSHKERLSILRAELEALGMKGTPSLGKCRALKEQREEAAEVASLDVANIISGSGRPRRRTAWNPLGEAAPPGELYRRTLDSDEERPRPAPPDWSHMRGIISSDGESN
UniProt Q9Y4W6, sequence (Q9Y4W6 whole entry): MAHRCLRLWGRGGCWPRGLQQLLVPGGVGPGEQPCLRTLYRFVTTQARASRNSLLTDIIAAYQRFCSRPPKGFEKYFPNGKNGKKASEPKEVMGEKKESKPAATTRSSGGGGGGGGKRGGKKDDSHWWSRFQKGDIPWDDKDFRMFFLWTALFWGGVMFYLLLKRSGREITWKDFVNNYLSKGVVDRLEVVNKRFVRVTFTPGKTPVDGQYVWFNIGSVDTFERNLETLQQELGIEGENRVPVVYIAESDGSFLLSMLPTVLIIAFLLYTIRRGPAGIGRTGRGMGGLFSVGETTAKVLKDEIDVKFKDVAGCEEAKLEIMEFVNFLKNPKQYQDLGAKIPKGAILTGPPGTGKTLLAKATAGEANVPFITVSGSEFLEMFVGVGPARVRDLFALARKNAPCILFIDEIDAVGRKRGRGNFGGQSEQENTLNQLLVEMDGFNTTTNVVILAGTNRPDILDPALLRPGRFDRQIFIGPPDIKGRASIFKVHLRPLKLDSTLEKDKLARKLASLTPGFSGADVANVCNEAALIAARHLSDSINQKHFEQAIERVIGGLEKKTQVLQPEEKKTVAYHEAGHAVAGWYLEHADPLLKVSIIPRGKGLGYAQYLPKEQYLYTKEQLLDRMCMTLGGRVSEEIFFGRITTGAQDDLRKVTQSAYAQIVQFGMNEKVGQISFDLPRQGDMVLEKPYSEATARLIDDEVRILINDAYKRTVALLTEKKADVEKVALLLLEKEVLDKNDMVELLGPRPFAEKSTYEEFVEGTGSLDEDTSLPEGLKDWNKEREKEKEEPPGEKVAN
UniProt Q9NW08, sequence (Q9NW08 whole entry): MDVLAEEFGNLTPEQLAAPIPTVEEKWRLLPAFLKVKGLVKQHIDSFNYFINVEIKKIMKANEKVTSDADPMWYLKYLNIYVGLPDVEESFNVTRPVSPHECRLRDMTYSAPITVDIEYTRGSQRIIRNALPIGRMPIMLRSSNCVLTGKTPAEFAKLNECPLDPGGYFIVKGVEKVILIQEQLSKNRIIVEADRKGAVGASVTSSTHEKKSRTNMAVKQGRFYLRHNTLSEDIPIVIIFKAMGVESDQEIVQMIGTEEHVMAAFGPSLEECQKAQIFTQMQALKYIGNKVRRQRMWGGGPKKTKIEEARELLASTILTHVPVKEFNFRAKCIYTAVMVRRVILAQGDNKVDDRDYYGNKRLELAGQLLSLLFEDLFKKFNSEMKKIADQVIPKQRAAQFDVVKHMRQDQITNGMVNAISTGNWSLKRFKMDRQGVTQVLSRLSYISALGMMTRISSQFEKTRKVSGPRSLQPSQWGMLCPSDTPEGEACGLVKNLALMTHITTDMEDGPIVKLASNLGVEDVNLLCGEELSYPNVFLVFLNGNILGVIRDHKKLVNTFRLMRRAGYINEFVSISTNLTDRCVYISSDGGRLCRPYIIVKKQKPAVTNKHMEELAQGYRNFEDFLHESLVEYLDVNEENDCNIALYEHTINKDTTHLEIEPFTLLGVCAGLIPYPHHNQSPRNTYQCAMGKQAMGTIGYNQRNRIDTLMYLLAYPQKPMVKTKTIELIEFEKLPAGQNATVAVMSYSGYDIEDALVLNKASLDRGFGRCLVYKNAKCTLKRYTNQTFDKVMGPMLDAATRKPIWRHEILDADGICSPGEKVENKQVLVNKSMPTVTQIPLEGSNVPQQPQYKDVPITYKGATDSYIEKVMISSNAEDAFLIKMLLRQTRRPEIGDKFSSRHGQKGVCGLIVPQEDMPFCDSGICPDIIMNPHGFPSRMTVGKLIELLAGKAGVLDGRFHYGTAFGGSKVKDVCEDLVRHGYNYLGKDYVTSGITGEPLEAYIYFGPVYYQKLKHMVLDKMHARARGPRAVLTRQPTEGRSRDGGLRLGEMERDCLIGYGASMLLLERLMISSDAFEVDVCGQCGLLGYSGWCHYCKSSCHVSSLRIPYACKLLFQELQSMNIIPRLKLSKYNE
UniProt Q9H6E4, sequence (Q9H6E4 whole entry): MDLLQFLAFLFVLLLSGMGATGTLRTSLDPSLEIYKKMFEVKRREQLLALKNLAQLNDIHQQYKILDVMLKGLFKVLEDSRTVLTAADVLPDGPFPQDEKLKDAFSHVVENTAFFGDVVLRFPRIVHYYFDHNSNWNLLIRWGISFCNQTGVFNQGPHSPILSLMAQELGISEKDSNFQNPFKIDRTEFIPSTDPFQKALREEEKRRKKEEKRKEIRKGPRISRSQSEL

Target	NP40-soluble protein abundance (concentration: 0.1mM)	NP40-soluble protein abundance (concentration: 0.5mM)	NP40-soluble protein abundance (concentration: 1mM)	NP40-soluble protein abundance (concentration: 2mM)	NP40-soluble protein abundance (concentration: 4mM)	NP40-soluble protein abundance (concentration: 6mM)	NP40-soluble protein abundance (concentration: 8mM)	NP40-soluble protein abundance (concentration: 10mM)
DDX21 (UniProt Q9NR30)	1.11 ± 0.027	1.1 ± 0.048	1.18 ± 0.026	1.32 ± 0.019	1.56 ± 0.018	1.82 ± 0.028	2.13 ± 0.038	2.698 ± 0.024
VPS35 (UniProt Q96QK1)	1.03 ± 0.082	1.04 ± 0.093	0.913 ± 0.048	0.958 ± 0.13	0.929 ± 0.11	0.912 ± 0.086	0.833 ± 0.048	0.868 ± 0.093
HIRIP3 (UniProt Q9BW71)	0.932 ± 0.071	0.925 ± 0.089	1.01 ± 0.1	0.983 ± 0.15	1.04 ± 0.14	1.07 ± 0.14	1.13 ± 0.06	1.14 ± 0.094
UniProt Q9Y2A7|Q9Y2A7-2	0.9505 ± 0.0043	1.002 ± 0.0081	0.972 ± 0.055	0.982 ± 0.015	0.991 ± 0.034	0.9641 ± 0.0054	1.02 ± 0.026	0.973 ± 0.011
UniProt Q9H8M2|Q9H8M2-3|Q9H8M2-6	0.966 ± 0.054	1.05 ± 0.13	1.03 ± 0.085	0.995 ± 0.033	1.04 ± 0.11	1.13 ± 0.12	1.11 ± 0.029	1.09 ± 0.04
UniProt Q9BX67	1.04 ± 0.013	0.954 ± 0.065	0.965 ± 0.026	0.913 ± 0.066	0.905 ± 0.046	0.88 ± 0.086	0.953 ± 0.035	0.897 ± 0.06
CCDC134 (UniProt Q9H6E4)	0.934 ± 0.071	0.893 ± 0.1	0.944 ± 0.089	0.911 ± 0.087	0.905 ± 0.077	0.881 ± 0.084	0.869 ± 0.1	0.86 ± 0.091
UniProt Q9UKA9|Q9UKA9-4	1.04 ± 0.021	0.985 ± 0.025	1.01 ± 0.014	0.989 ± 0.045	0.947 ± 0.051	0.955 ± 0.036	0.963 ± 0.029	0.906 ± 0.027
PEF1 (UniProt Q9UBV8)	0.946 ± 0.077	0.888 ± 0.036	0.995 ± 0.1	0.994 ± 0.043	1.03 ± 0.076	0.993 ± 0.063	0.891 ± 0.084	1.02 ± 0.14
AFG3L2 (UniProt Q9Y4W6)	0.998 ± 0.016	0.996 ± 0.016	0.946 ± 0.024	0.969 ± 0.022	0.977 ± 0.022	0.987 ± 0.04	0.988 ± 0.02	0.938 ± 0.014
PNO1 (UniProt Q9NRX1)	1.04 ± 0.082	1.09 ± 0.17	1.14 ± 0.19	1.15 ± 0.28	1.09 ± 0.27	1.09 ± 0.3	1.15 ± 0.28	1.15 ± 0.32
UniProt Q9UBD5|Q9UBD5-2	0.981 ± 0.061	1.06 ± 0.076	0.957 ± 0.092	1.04 ± 0.049	0.998 ± 0.069	1.04 ± 0.04	1.02 ± 0.1	1.07 ± 0.018
UniProt Q9NW08|Q9NW08-2	1.08 ± 0.03	1.13 ± 0.075	1.09 ± 0.12	1.15 ± 0.18	1.19 ± 0.16	1.16 ± 0.19	1.13 ± 0.18	1.09 ± 0.17
UTP18 (UniProt Q9Y5J1)	1.06 ± 0.091	1.16 ± 0.12	1.13 ± 0.091	1.24 ± 0.091	1.37 ± 0.11	1.3 ± 0.044	1.37 ± 0.17	1.57 ± 0.17
